Measurements: PubChem BioAssay (NCI)
Compounds without any hit were thinned out: in the full panel of roughly 83,000, 20% have a hit.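 48-hour exposure, single concentration, 96-well plates; percent growth endpoint where 0 means no net growth. Active: below 10.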 A number with no mark means an inactive call. Calls of active or inactive are those of the source.

Experiments:
Experiment in all cases: NCI-60 one-dose screen, 48 h (100 = growth as untreated, 0 = no growth, -100 = all killed)
SR leukemia = details: 10 µM unless noted
RPMI-8226 leukemia = details: 10 µM
OVCAR-8 ovarian = details: 10 µM unless noted
OVCAR-5 ovarian = details: 10 µM unless noted
OVCAR-4 ovarian = details: 10 µM unless noted
IGROV1 ovarian = details: 10 µM unless noted
OVCAR-3 ovarian = details: 10 µM unless noted
HS 578T breast = details: 10 µM unless noted
NCI/ADR-RES ovarian = details: 10 µM unless noted
BT-549 breast = details: 10 µM unless noted
MDA-MB-435 melanoma = details: 10 µM unless noted
SW-620 colon = details: 10 µM unless noted
MCF7 breast = details: 10 µM unless noted
HCT-116 colon = details: 10 µM unless noted
HCC-2998 colon = details: 10 µM unless noted
KM12 colon = details: 10 µM unless noted
T-47D breast = details: 10 µM

Row | Structure (SMILES) | growth (SR leukemia) | growth (RPMI-8226 leukemia) | growth (OVCAR-8 ovarian) | growth (OVCAR-5 ovarian) | growth (OVCAR-4 ovarian) | growth (IGROV1 ovarian) | growth (OVCAR-3 ovarian) | growth (HS 578T breast) | growth (NCI/ADR-RES ovarian) | growth (BT-549 breast) | growth (MDA-MB-435 melanoma) | growth (SW-620 colon) | growth (MCF7 breast) | growth (HCT-116 colon) | growth (HCC-2998 colon) | growth (KM12 colon) | growth (T-47D breast)
1 | C[C@]1(CO)C[C@@H](O)C[C@]2(C)[C@@H]1CC[C@@]13C[C@@H]4[C@@H](C[C@H]12)[C@]4(C)C3 | 118% | 114% | 105% | 97.6% | 104% | 106% | 113% | 102% | 105% | 98.8% | 99.5% | 101% | 102% | 89.3% | 119% | 109% | 
2 | Cc1ccc2c(c1)c(Sc1ccc(C(=O)NO)cc1)c1n2CN(C)CC1 | 5.05% (active) | 1.92% (active) | 5.57% (active) | 7.36% (active) | -1.78% (active) | 42.4% | -7.94% (active) | 33.5% | 53.1% | 54.3% |  | 7.66% (active) | 16.6% | -11.2% (active) | 14.9% | 27.7% | 23.4%
3 | CCN1CCN(c2nc3ccccc3c3c(=O)c4cc(F)ccc4sc23)CC1 | 0.85% (active) | 65.5% | 71% | 79.8% | 63% | 57% | 71% | 62.1% | 78.3% | 85.7% |  | 37.2% | 65.1% | 54.8% | 64.9% | 48.5% | 65.1%
4 | COC(=O)c1c2c(c(C)[n+]([O-])c1C)C(=O)C(NCc1ccc(O)cc1)=CC2=O | 11.1% | -2.15% (active) | 5.26% (active) | -17% (active) | -97.4% (active) | -45% (active) | -33.1% (active) | -22.5% (active) | -6.46% (active) | 34.5% | -96.5% (active) | -3.33% (active) | -63.4% (active) | -6.79% (active) | -20.1% (active) | 2.07% (active) | -7.43% (active)
5 | CCN1C(=O)C2(Nc3ccccc3S2)c2cc(C)ccc21 (configuration not stated) | 111% | 92.9% | 97.8% | 91.8% | 95.9% | 98.2% | 108% | 116% | 101% | 110% | 102% | 96.5% | 101% | 96.7% | 105% | 107% | 93.5%
6 | COc1ccc(/C=N\N2CCOCC2)cc1OC1CCCC1 | 101% | 103% | 104% | 103% | 97.6% | 107% | 114% | 90.7% | 106% | 83.8% | 106% | 100% | 93.2% | 87.9% | 112% | 106% | 
7 | CCN(CC)c1ccc2c(c1)OS(=O)(=O)N=C2 | 93.3% | 104% | 107% | 99.9% | 97.9% | 97.5% | 114% | 110% | 95.6% | 95.7% | 101% | 103% | 94.7% | 99.5% | 114% | 113% | 
8 | N#Cc1ccc(C(F)(F)F)nc1N1CCC(C(=O)Nc2ccc(Cl)cc2)CC1 | 48.3% | 74.1% | 75.8% | 76.9% | 69.1% | 102% | 99.4% | 105% | 72.1% | 70.8% | 67.5% | 75.4% | 60% | 41.3% | 68.7% | 91% | 64.7%
9 | O=C1C(OCCOc2ccccc2)=C(OCCOc2ccccc2)C(=O)c2ccccc21 | 60.1% | 78.8% | 86.8% | 124% | 44.8% | 62.7% | 78.2% | 60.3% | 68.8% | 27.4% | 75.8% | 45.1% | 64% | 26% |  | 57.8% | 78.2%
10 | COc1ccc(-c2nc3sccn3c2/C=C/C(=O)c2cc(OC)c(OC)c(OC)c2)cc1OC | 14.6% | 10.9% | 25.6% | 79.1% | 21.9% | 34.1% | 2.79% (active) | 3.84% (active) | -9.5% (active) | 0.662% (active) | -30.5% (active) | 10.2% | 4.93% (active) | 7.36% (active) | 40.3% | -15.2% (active) | 4.81% (active)
11 | CN1CCn2c(c(Sc3ccc(C(=O)NO)cc3)c3ccccc32)C1=O | 0.516% (active) | -19.9% (active) | -46.5% (active) | 24.3% | 14% | -44.1% (active) | -32.5% (active) | 49.3% | 64.1% | 2.47% (active) | -74.6% (active) | -14.4% (active) | 27.1% | -39.3% (active) | -37.8% (active) | -51.4% (active) | 14.6%
12 | O=C(c1ccc2ncc(-c3nc(NC4CC4)ncc3F)n2c1)N1CCOCC1 | 3.87% (active) | 25.7% | 18.5% | 9.93% (active) | 63.2% | 8.94% (active) | -22.2% (active) | 4.89% (active) | 48.2% | 52.4% | 32% | 10.2% | 5.99% (active) | 0.221% (active) | 71.3% | 2.99% (active) | 32.2%
13 | COC(=O)[C@@]12CC[C@@H](C)[C@]3(C[C@@H](c4ccoc4)OC3=O)[C@H]1CC[C@@H]1O[C@@]12C | 110% | 110% | 102% | 91.4% | 104% | 103% | 110% | 98.7% | 102% | 101% | 99.8% | 97.1% | 96.7% | 95.5% | 101% | 103% | 
14 | COc1cc(/C=C/c2cc(/C=C/c3ccc(O)c(OC)c3)n(-c3ccccc3)n2)ccc1O | -13.9% (active) | -33.6% (active) | -13.1% (active) | -7.74% (active) | 4.49% (active) | -21.2% (active) | -46.9% (active) | -13% (active) | 3.18% (active) | -47.2% (active) |  | -22.7% (active) | -5.71% (active) | -5.83% (active) | 5.82% (active) | -28% (active) | -23.9% (active)
15 | COc1cc(C(=O)N(C(C)C)C2CCCCC2)cc(OC)c1OC | 99.5% | 88.5% | 90.3% | 109% | 107% | 105% | 113% | 102% | 96.1% | 143% | 107% | 107% | 86.2% | 122% |  | 102% | 107%
16 | Cc1cc(=O)oc2c1ccc1oc(C(=O)c3ccccc3)c(C)c12 | 60.3% | 69.5% | 76.2% | 104% | 66.8% | 102% | 85.6% | 103% | 83.3% | 101% | 95.8% | 92.2% | 69.4% | 83.5% |  | 73.2% | 76.3%
17 | CCCCC(O)Cn1ncc(C(=O)OCC)c1NC(=O)NCc1ccccc1C(F)(F)F (configuration not stated) | 87.9% | 88.6% | 98.7% | 105% | 85% | 99% | 108% | 106% | 98.7% | 92% | 99.5% | 104% | 94.1% | 89.6% | 108% | 101% | 
18 | COc1ccc(-n2ncc3c4nc(OC)c(S(=O)(=O)c5ccccc5)cc4ccc32)cc1 | 85.9% | 95% | 52.7% | 91.3% | 45.5% | 92% | 77.2% | 43.5% | 73.4% | 53.1% | 83.3% | 90% | 87.9% | 59.7% | 96.7% | 90.2% | 57%
19 | O=c1c2cc(F)ccc2oc2c(NCCNCCO)nc3ccccc3c12 | -28.7% (active) | 32.1% | 34.1% | 60.6% | 37.3% | 37% | 55% | 67.1% | 48.9% | 79.8% | 48.5% | 21.4% | 31.4% | 17.2% | 56.5% | 31.8% | 84.8%
